High-throughput results (PubChem BioAssay)
INS promoter inh: TRM-6 insulin promoter activity inhibition. TRM-6 cells (human fetal islet line), insulin promoter-eGFP reporter, imaging; reporter expression induced with tamoxifen. inhibition, % at 2 µM. actives 0.9% (n = 130,000). AID 1273;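 active = inhibition above the mean plus 3 SD, with well images judged a real hit on visual review, cut at about 60% in these data, passing the limit was not always enough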
IL1B cytotox: HUVEC cytotoxicity counter-screen, IL-1B stimulated | HUVEC cell count loss, Hoechst imaging | cell count reduction, % at 2 µM | actives 0.41% (n = 94,000) | AID 845;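 active = cell count reduction more than 3 SD above the screen-wide mean, cut at about 70% in these data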
NFkB transloc inh: blocks IL-1B driven NFkB nuclear translocation in HUVEC cells; HUVEC IL-1B NFkB p65 nuclear translocation imaging; inhibition, % at 2 µM; actives 0.43% (n = 94,000); AID 796;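 active = inhibition above about 30% together with a positive call from visual inspection of the well image, limit read from the data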;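 also: nuclear over cytoplasmic p65 intensity ratio measured by imaging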
NFkB transloc pot: enhances IL-1B driven NFkB nuclear translocation | activation, % at 2 µM | actives 0.3% (n = 94,000) | HUVEC IL-1B NFkB p65 nuclear translocation imaging;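 active = activation above 40%, about the mean plus 3 SD, also judged a hit on visual image review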;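 also: percent activation is computed from the nuclear over cytoplasmic p65 intensity ratio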
Numbers stand for hits. Rows were chosen to be rich in hits. Some 1.4% of all compounds tested hit in one or more screens of this group.

`CCOP(=O)(OCC)C(O)c1cc(OC)c(OC)c(OC)c1` (stereo not given) gave INS promoter inh inactive.
For O=C(CC1(O)C(=O)N(Cc2ccccc2)c2ccccc21)c1ccncc1 (stereo not given) the results were INS promoter inh inactive, IL1B cytotox inactive, NFkB transloc inh inactive and NFkB transloc pot inactive.
Screening COc1ccc(-c2cc(Nc3ccccc3NC(=O)C(F)(F)F)n(CCC#N)n2)cc1 returned INS promoter inh 60.
C/C(N)=C(/C#N)C(=O)COC(=O)c1ccc(C)c(S(=O)(=O)N2CCCCC2)c1 was read as INS promoter inh inactive, IL1B cytotox inactive, NFkB transloc inh inactive and NFkB transloc pot 42.
For COc1ccc2cc3[n+](cc2c1OC)CCc1cc2c(cc1-3)OCO2 the results were INS promoter inh 67.
Screening CCOC(=O)c1c(C)n(C)c2ccc(OC)c(NC(=O)CN3CCN(C4CCCCC4)CC3)c12 returned INS promoter inh inactive, IL1B cytotox 87, NFkB transloc inh inactive and NFkB transloc pot inactive.
`COCCCNC(=O)/C=C/c1c(Cl)cccc1Cl` gave INS promoter inh inactive.
Screening CCNS(=O)(=O)c1ccc(OC)c(C)c1 returned INS promoter inh inactive, IL1B cytotox 83, NFkB transloc inh 63 and NFkB transloc pot inactive.
Cc1cccc(CCNC(=O)C2CCN(S(=O)(=O)c3c(C)noc3C)CC2)c1 was read as INS promoter inh inactive, IL1B cytotox inactive, NFkB transloc inh inactive and NFkB transloc pot inactive.
`COc1ccc(CCNC(=O)C2CC(=O)N(c3ccccc3)C2)cc1OC` (stereo not given) gave INS promoter inh inactive, IL1B cytotox 87.8, NFkB transloc inh inactive and NFkB transloc pot inactive.
`CCc1ccccc1N1C[C@@]23C=C[C@@H](O2)C(C(=O)OCC(C)C)[C@H]3C1=O` (stereo not given in full) gave IL1B cytotox inactive, NFkB transloc inh inactive and NFkB transloc pot inactive.
For COc1ccc(C2CC(c3cccs3)=Nc3ccccc3S2)cc1 (stereo not given) the results were INS promoter inh inactive, IL1B cytotox inactive, NFkB transloc inh inactive and NFkB transloc pot 43.
Screening COc1ccc(S(=O)(=O)Nc2cc(C)nn2-c2ccccc2)cc1 returned IL1B cytotox inactive, NFkB transloc inh inactive and NFkB transloc pot inactive.
For CCCNC(=S)Nc1ccc(Br)cc1 the results were INS promoter inh inactive, IL1B cytotox 92, NFkB transloc inh inactive and NFkB transloc pot inactive.
Screening COc1ccc(OCC2c3cc(OC)c(OC)cc3CCN2C(=O)C(C)C)cc1 (stereo not given) returned INS promoter inh inactive.
S=c1[nH]nc(-c2cccs2)n1/N=C/c1c(Cl)cccc1Cl was read as INS promoter inh inactive.
For O=C1OC2CC3CC1CC(O)(C3)C2 (stereo not given) the results were INS promoter inh 86, IL1B cytotox inactive, NFkB transloc inh inactive and NFkB transloc pot inactive.
`COc1cc2[nH]c(=S)nc(NCCC(C)C)c2cc1OC` gave INS promoter inh 83.3.
`CCOc1ccc(/C=C/[N+](=O)[O-])c2ccccc12` gave INS promoter inh inactive, IL1B cytotox inactive, NFkB transloc inh 61 and NFkB transloc pot inactive.
For COc1ccc(CCN2CC(C(=O)NCCc3ccccc3)CC2=O)cc1OC (stereo not given) the results were INS promoter inh inactive.
Screening O=C(COC(=O)CNS(=O)(=O)/C=C/c1ccccc1)Nc1cccc2ccccc12 returned INS promoter inh inactive.
Cc1ccc(-c2nc(NC(=O)c3nn(C)cc3[N+](=O)[O-])sc2C)cc1C was read as INS promoter inh inactive, IL1B cytotox inactive, NFkB transloc inh 45 and NFkB transloc pot inactive.
Clc1ccc(OCCSc2ncccn2)cc1 was read as INS promoter inh 66.2, IL1B cytotox inactive, NFkB transloc inh inactive and NFkB transloc pot inactive.
Screening C/C(N)=C(/C#N)C(=O)COC(=O)c1cc(S(=O)(=O)N2CCCCC2)ccc1C returned INS promoter inh inactive, IL1B cytotox inactive, NFkB transloc inh inactive and NFkB transloc pot inactive.
Screening O=C(CCC(=O)c1cccs1)c1cccs1 returned INS promoter inh 81, IL1B cytotox inactive, NFkB transloc inh inactive and NFkB transloc pot inactive.
C=CCSc1ncc(C(=O)OCC)c(N)n1 was read as INS promoter inh 100.0.
`O=C(CN1CCOc2ccccc21)NCc1ccc(F)cc1` gave INS promoter inh 60.0.
Cc1ccc(N(CC(=O)NCC2CCCO2)C(=O)Cn2nnc(-c3cccs3)n2)cc1 (stereo not given) was read as INS promoter inh inactive.
Screening COc1ccc(C2=NCC(CSc3nccc(=O)[nH]3)S2)cc1 (stereo not given) returned INS promoter inh 85.7, IL1B cytotox inactive, NFkB transloc inh inactive and NFkB transloc pot inactive.
For Cc1cc2ccccc2n1CCNC(=O)c1cccs1 the results were IL1B cytotox inactive, NFkB transloc inh 59.1 and NFkB transloc pot inactive.
`CC(C)(C)OC(=O)N1CCN(C(=O)Nc2ccc3c(c2)OCCO3)CC1` gave INS promoter inh inactive.
Screening CCNc1nc(NC(C)C)nc(ON=C(C)C)n1 returned INS promoter inh inactive.
Screening COc1ccc(Nc2nnc(Cc3ccccc3)c(=O)[nH]2)c(OC)c1 returned INS promoter inh 85.7, IL1B cytotox inactive, NFkB transloc inh inactive and NFkB transloc pot inactive.
